Compound activity from PubChem.
RecA splice inh: blocks M. tuberculosis RecA intein splicing. P9WHJ3. cell-free RecA intein splicing, fluorescence. inhibition, % (concentration not given with the values). 290,000 tested, 0.75% active; in the data active = inhibition above about 30%;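 also: 0% = vehicle wells and 100% = reference inhibitor control wells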
Target sequence (P9WHJ3 whole entry, looked up, canonical isoform): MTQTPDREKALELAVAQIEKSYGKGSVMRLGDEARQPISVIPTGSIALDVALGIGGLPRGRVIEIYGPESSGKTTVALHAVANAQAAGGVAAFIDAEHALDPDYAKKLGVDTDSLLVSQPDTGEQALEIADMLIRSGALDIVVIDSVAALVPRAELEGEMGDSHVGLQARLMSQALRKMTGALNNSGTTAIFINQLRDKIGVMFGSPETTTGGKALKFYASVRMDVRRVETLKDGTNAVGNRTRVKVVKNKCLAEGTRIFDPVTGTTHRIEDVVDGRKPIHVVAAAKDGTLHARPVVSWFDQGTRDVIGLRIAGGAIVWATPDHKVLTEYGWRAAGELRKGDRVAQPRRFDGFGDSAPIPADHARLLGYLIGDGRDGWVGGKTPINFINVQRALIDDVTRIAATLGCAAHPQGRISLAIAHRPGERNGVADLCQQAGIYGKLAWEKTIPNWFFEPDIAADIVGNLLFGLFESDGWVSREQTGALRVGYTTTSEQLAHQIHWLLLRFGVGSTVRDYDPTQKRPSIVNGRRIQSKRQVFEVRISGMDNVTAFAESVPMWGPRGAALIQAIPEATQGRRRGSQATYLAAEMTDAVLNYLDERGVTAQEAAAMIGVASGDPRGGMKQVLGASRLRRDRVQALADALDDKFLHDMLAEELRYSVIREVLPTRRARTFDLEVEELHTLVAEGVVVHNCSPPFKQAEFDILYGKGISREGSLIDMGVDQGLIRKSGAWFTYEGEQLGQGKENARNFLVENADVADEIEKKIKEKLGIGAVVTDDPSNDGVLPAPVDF
Rv3671c inh: Rv3671c (M. tuberculosis) protease inhibition. inhibition, % at 5.96 µM. 320,000 tested, 0.048% active. P9WHR9; in the data active = inhibition above about 38%;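 also: extracellular domain of Rv3671c used as enzyme; 0% = enzyme with DMSO and 100% = no enzyme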
FadD28 FP inh: M. tuberculosis FadD28 bisubstrate binding inhibition; FadD28 bisubstrate probe binding, fluorescence polarization; inhibition, % at 12.5 µM; 360,000 tested, 0.22% active; AID 588549; in the data active = inhibition above about 8.5%, passing the limit was not always enough
PrP 5UTR inh: suppresses PrP 5' UTR mRNA reporter expression; cell-based PrP 5' UTR mRNA reporter, plate reader; inhibition, % (test concentration not listed); 340,000 tested, 0.35% active; AID 488862; in the data active = inhibition above about 52%; also: 0 = median of the neutral control wells
BJeLR lethal: kills HRASV12-expressing BJeLR cells; BJeLR (HRASV12) viability, CellTiter-Glo ATP luminescence, 48 h; inhibition, % (concentration not given with the values); 300,000 tested, 0.17% active; AID 1554; in the data active = inhibition above about 50%
Mtb UGM inh: inhibitors of M. tuberculosis UDP-galactopyranose mutase | P9WIQ1 | purified UGM, fluorescence polarization probe displacement | inhibition, % at 10 µM | 320,000 tested, 0.06% active | AID 504406; in the data active = inhibition above about 10%, passing the limit was not always enough
Active calls of the source: *; i = inactive; x = no result given. Sampled rows, rich in hits. Any-hit rate of the full collection: about 1.3%.

SMILES | RecA splice inh | Rv3671c inh | FadD28 FP inh | PrP 5UTR inh | BJeLR lethal | Mtb UGM inh
CCOC(=O)/C(C#N)=C\c1ccc(O)c(OC)c1 | 40.4* | -6.6 | 0.9 | -9.1 | 4.2 | 0.7
CN(c1ccccc1)c1ccc(/C=C(/CCC(=O)O)c2nc3ccccc3s2)cc1[N+](=O)[O-] | x | x | 19.3* | -1.6 | x | x
C(=N\Nc1nc2ccccc2[nH]1)/c1ccc2ncccc2c1 | 0.7 | 4.1 | -1.6 | -17.3 | 88.3* | 0.4
CCOc1ccccc1NC(=O)c1nc(S(=O)(=O)Cc2ccccc2)ncc1Cl | 4.2 | -8.9 | -3.7 | -15.2 | 23.9 | -1.0
COc1ccc(-c2nnc(NC(=O)c3ccc(S(=O)(=O)N4CCc5ccccc5C4)cc3)o2)cc1 | 2.3 | -6.8 | 0.6 | 30.5 | 76.0* | -0.6
c1ccc(-c2nnc(-c3ccco3)o2)cc1 | -1.4 | -8.4 | -0.4 | -56.3 | 3.4 | -1.3
CC(=O)c1ccc(-c2cnc3c(NC=O)cc(-c4cnn(C)c4)cn23)cc1 | x | x | -2.5 | x | x | x
C[C@H](CO)N1C[C@H](C)[C@@H](CN(C)S(=O)(=O)c2ccc(F)cc2)Oc2ccc(NS(=O)(=O)c3ccccc3)cc2C1=O | x | 0.0 | 0.3 | -25.1 | x | 5.2
CC(C)(C)n1nnnc1C(c1cccs1)N(Cc1cccnc1)Cc1ccccc1Cl (configuration not stated) | 34.9* | -0.7 | -3.0 | -4.0 | -0.1 | -0.5
COc1ccc(Cl)cc1C(=O)NN=C1CCCC1 | -0.9 | 0.7 | -3.1 | -13.7 | -7.8 | 0.9
N#CC1C(=N)Cc2ccccc2-c2ccccc21 (configuration not stated) | x | x | -5.7 | -4.9 | x | x
Nc1cccc2c(O)cc(S(=O)(=O)O)cc12 | x | x | 36.0* | 10.3 | x | x
COc1ccc(-c2csc(C(C)(O)c3cccnc3)n2)cc1 (configuration not stated) | x | x | -3.3 | x | x | x
O=C(O)c1cc(N/N=C/c2c(O)ccc3ccccc23)ccc1Cl | -2.7 | -1.1 | 20.3* | -31.2 | 9.0 | 0.7
Cc1ccc(C(=O)NNC(=O)c2ccc(NS(=O)(=O)c3cccs3)cc2)s1 | 20.6 | -22.6 | 2.5 | -19.2 | 2.2 | -1.9
COc1ccc(N2C(=O)/C(=C\c3ccco3)N=C2SCC(=O)NC(C)(C)C)cc1Cl | 38.0* | 0.2 | -1.2 | -9.9 | 14.6 | x
COc1ccc(C=C2c3ccccc3C(=O)c3ccccc32)c(OC)c1 | x | 0.1 | -2.1 | 46.4 | 53.5* | 2.8
CCC(=O)c1ccc(OCC(=O)c2ccc3c(c2)NC(=O)CO3)cc1 | 0.3 | -3.3 | 0.5 | -16.3 | -3.4 | -1.5
COc1ccc(N2CC(C(=O)Nc3nnc(SCC(=O)N4CCOCC4)s3)CC2=O)cc1 (configuration not stated) | -0.8 | -7.7 | -3.3 | -11.4 | 4.5 | 3.0
O=C1Nc2ccc(Br)cc2C12NNc1ccccc1O2 (configuration not stated) | 5.6 | 1.2 | -2.2 | -64.8 | -16.9 | 0.4
COc1ccc(C2=NN(c3ccc(C(=O)O)cc3)C(c3ccc(OC)c(OC)c3)C2)cc1 (configuration not stated) | i | 17.4 | 36.8* | 2.9 | 4.2 | -0.2
O=C(NNC(=S)Nc1ccc(Br)cc1)c1ccc(N2CCOCC2)c([N+](=O)[O-])c1 | 6.6 | 7.1 | 3.8 | 0.9 | 1.1 | 3.3
Cc1ccc([N+](=O)[O-])cc1S(=O)(=O)N(C(=O)c1ccncc1)c1ccc2oc3c(c2c1)CCCC3 | 42.6* | -25.6 | -2.1 | -5.9 | 8.8 | -0.5
COc1ccc(C(NC(=O)C2CCN(CCOc3ccc(Cl)cc3)CC2)c2cccs2)cc1 (configuration not stated) | x | x | -0.4 | x | x | x
COc1cc(/C=N/NC(=O)CC2(C)OCCCO2)ccc1OCc1ccc(Cl)cc1Cl | 1.7 | -2.0 | 0.5 | -30.5 | 7.6 | -1.0
SMILES | RecA splice inh | Rv3671c inh | FadD28 FP inh | PrP 5UTR inh | BJeLR lethal | Mtb UGM inh
CCC1=NN2C(=N)/C(=C\c3ccc(SCc4ccco4)o3)C(=O)N=C2S1 | x | -115.5 | 11.1* | -6.0 | 5.3 | -4.3
COc1ccc(CN2CC[C@@H]3CN(C(C)=O)[C@H](c4ccccc4Br)C[C@@H]32)cc1 | x | x | -1.5 | x | x | x
CC(C)(C)OC(=O)N(Cc1ccccc1)Cc1ccccc1OCc1cccc(NC(=O)c2ccccc2)c1 | x | x | -1.4 | -5.4 | x | x
Oc1c(Br)cc(Br)c(/C=N/n2c(-c3ccccc3)n[nH]c2=S)c1Br | 8.4 | -4.0 | 25.0* | -22.1 | 1.0 | 5.6
Cc1cc(Cl)n2c(nc3ccccc32)c1C#N | 5.1 | x | -1.0 | 24.5 | 61.2* | x
CC(C)CN(C(=O)COC(=O)CCSc1ccc(Cl)cc1)c1c(N)n(Cc2ccccc2)c(=O)[nH]c1=O | x | x | -3.7 | x | x | x
COc1ccc(Cl)cc1CC=NNC(=O)c1cccc(C)c1O | x | x | -1.8 | -24.6 | x | x
c1ccc2c(c1)nnn1c3ccccc3nc21 | -23.6 | -9.8 | x | x | 15.8 | 1.8
Cc1sc2ncnc(N/N=C/c3ccccc3O)c2c1C | -5.1 | 24.5 | -0.5 | 40.9 | 81.3* | -0.3
CC(c1ccc(O)cc1)(c1ccc(O)cc1)c1ccc(CCBr)cc1 | 30.7* | -5.9 | -10.5 | -18.2 | -4.6 | 0.5
N#C/C(N=Nc1ccccc1O)=N\Nc1ccccc1O | -2.7 | -154.8 | 9.4* | -29.4 | 56.0* | 1.7
O=c1[nH]c(=O)n(C2CC(O)C(CO)O2)cc1I (configuration not stated) | x | x | -0.6 | -37.3 | x | x
Cc1nn(-c2ccccc2)c(Cl)c1C(=O)NCC1CCCO1 (configuration not stated) | x | -6.8 | -1.4 | 8.8 | x | 14.0*
CCOc1cccc(C2C(C(=O)c3ccc(C)o3)=C(O)C(=O)N2c2nccs2)c1 (configuration not stated) | -9.7 | 6.3 | -3.3 | -33.5 | -5.1 | 16.0*
Cc1ccc(S(=O)(=O)n2cccc2/C=C/[N+](=O)[O-])cc1 | x | x | -1.2 | x | x | x
CC(=O)C(=Nc1ccc(Cl)cc1Cl)NNc1cccc(Cl)c1 | 33.8* | -4.2 | 0.1 | 5.6 | 3.5 | -0.4
CCCCCN(C(=O)CCC(=O)OCc1cccc(C)c1)c1c(N)n(CCCC)c(=O)[nH]c1=O | 0.5 | 2.8 | -1.9 | -15.5 | -7.4 | -2.0
CC1=C(C#N)c2nc(N)c(C#N)c(C)c2/C1=C\c1ccc(-c2ccccc2C(=O)O)o1 | -3.7 | x | 11.8* | -18.4 | 6.3 | x
N#CC1=C(N)C2=C(N3CCCCC3)CCCC2C1(C#N)C#N (configuration not stated) | -11.9 | 8.2 | 45.5* | -1.0 | -10.4 | 1.2
Cc1cccc(N2C(=O)c3cccc4c(N)ccc(c34)C2=O)c1 | -55.7 | 11.1 | -2.2 | -4.6 | -3.9 | 39.4*
CCOc1cc(Br)cc(C(c2c(C(=O)O)[nH]c3ccccc23)c2c(C(=O)O)[nH]c3ccccc23)c1O | 10.3 | 5.9 | 32.5* | -14.7 | -1.8 | 3.2
CCc1nc2ccc(C(=O)NCCCn3ccnc3)cn2c1N(C)Cc1ccc(N(C)C)cc1 | x | x | 0.7 | x | x | x
CC(=O)Nc1ccc(NS(=O)(=O)c2ccc(-c3cnc(C4CC4)o3)cc2)cc1 | -0.6 | -2.9 | -3.1 | -4.9 | 0.7 | 0.6
Nc1nc(N)c2cc(Sc3ccc(Cl)cc3)ccc2n1 | x | x | -6.7 | x | x | x
